Measured values from PubChem BioAssay (Tox21).
Inconclusive results are not listed. Calls of active or inactive are those of the source. Unless noted, the call rests on the fitted dose curve; in most records, active means well fitted curve in the direction sought with a large enough effect in the repeat runs; inconclusive means weak or mixed curves; inactive means no such curve, though single readings can be large; an effect the other way counts as inactive or inconclusive.

What was measured:
[1] = qHTS assay to identify small molecule antagonists of the vitamin D receptor (VDR) signaling pathway - cell viability counter screen (AID 743225); further: nearly all actives have a fitted effect of over 50% in size
Outline: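 Viability counter screen run in the same wells as the beta-lactamase reporter assay: HEK 293T VDR-UAS-bla cells, 16 h compound exposure at 37C with 3 nM (final) 1-alpha,25-dihydroxyvitamin D3. CellTiter-Glo luminescence, 30 min, room temperature.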

[2] = qHTS assay to identify small molecule agonists of the NFkB signaling pathway (AID 1159509; active means well fitted curve in the direction sought with a large enough effect in the signal ratio in the repeat runs, not every such curve was filed as active; the % refers to the signal ratio; further: series mostly up to about 61 µM)
Outline: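 Agonist activity was read as beta-lactamase-driven FRET change (460 and 530 nm emission, 405 nm excitation) following 1.5 hr substrate loading at room temperature. Beforehand, ME-180 NFkB-bla reporter cells were treated with compounds for 5 hr at 37 C.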

[3] = qHTS assay to identify small molecule agonists of the endoplasmic reticulum stress response signaling pathway (AID 1159516; active means well fitted activation curve with a large enough effect in the signal ratio in the repeat runs, not every such curve was filed as active; the % refers to the signal ratio)
Outline: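 Cells are seeded at 1,500 per well and incubated overnight. Compounds in DMSO are added for 5 hr at 37 C, then beta-lactamase FRET substrate for 2 hr at room temperature, and fluorescence at 460 and 530 nm is measured.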

[4] = qHTS assay to identify small molecule agonists of the endoplasmic reticulum stress response signaling pathway - cell viability counter screen (AID 1159517; calls by dose curve;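 further: HeLa cells carrying an ER stress response element beta-lactamase reporter; series mostly up to about 61 µM; nearly all actives have a fitted effect of over 50% in size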)
Outline: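 ESRE-bla HeLa cells (1,500/well) were plated overnight at 37 C and exposed to compounds for 5 hr. After the 2 hr beta-lactamase substrate read, CellTiter-Glo went into the same wells, and luminescence was read after 30 min at room temperature.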

[5] = target: Nuclear receptor ROR-gamma (Homo sapiens) (UniProt P51449); assay: qHTS assay to identify small molecule antagonists of the retinoid-related orphan receptor gamma (ROR-gamma) signaling pathway (AID 1159521;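 further: CHO cells with doxycycline inducible ROR-gamma driving an RORE luciferase reporter; top concentration of the series differs between compounds; nearly all actives have a fitted effect of over 50% in size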)
Outline: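 Luminescence readout (ONE-Glo, 30 min RT) after 16 h doxycycline induction; loss of signal scored as antagonism. CHO cells with TET-inducible RORγ and RORE-LUC reporter; compounds added 2 h before 1 uM final doxycycline.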

[6] = qHTS assay to identify small molecule agonists of the AP-1 signaling pathway - cell viability counter screen (AID 1159525; calls by dose curve; further: nearly all actives have a fitted effect of over 55% in size; further: potency means the concentration at half of the fitted maximal effect)
Outline: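 Intracellular ATP by Cell Titer Glo luminescence (30 min, RT) in the same ME-180 AP-1-bla wells after the 5 h compound exposure at 37 °C. Normalised to tetra n-octyl ammonium bromide and DMSO controls.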

[7] = qHTS assay to identify small molecule agonists of the AP-1 signaling pathway (AID 1159526; calls by dose curve)
[8] = qHTS assay to identify small molecule antagonists of the retinoid acid receptor (RAR) signaling pathway - cell viability counter screen (AID 1159551); further: nearly all actives have a fitted effect of over 35% in size
Outline: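 Cells (C3RL4) are plated, incubated overnight, dosed with compound in DMSO, then given retinol at 1 uM final. After 6 h at 37 C, CellTiter-Glo is added and luminescence read following 30 min at room temperature.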

[9] = qHTS assay to identify small molecule antagonists of the retinoic acid receptor (RAR) signaling pathway (AID 1159552; further: nearly all actives have a fitted effect of over 50% in size; further: potency means the concentration at half of the fitted maximal effect)
Outline: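 Luminescence from a RARE luciferase reporter in C3RL4 cells served as read-out. Cells received compounds together with 1 uM final retinol and incubated 6 hr at 37 C before detection reagent was added for 30 min at room temperature.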

[10] = qHTS assay to identify small molecule agonists of the retinoic acid receptor (RAR) signaling pathway (AID 1159553); further: potency means the concentration at half of the fitted maximal effect
Outline: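 Seed C3RL4 reporter cells at 1,000 per well and incubate overnight at 37 C. Add compounds in DMSO, incubate 6 hr. Add luciferase reagent, wait 30 min at room temperature, read luminescence.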

[11] = qHTS assay to identify small molecule antagonists of the retinoid-related orphan receptor gamma (ROR-gamma) signaling pathway - cell viability counter screen (AID 1159520); further: nearly all actives have a fitted effect of over 50% in size
Outline: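 Cytotoxicity was read from cellular ATP (CellTiter-Glo luminescence) after 16 hr at 37 C with 1 uM doxycycline induction. The inducer was added 2 hr after compound transfer to Tet-on ROR gamma CHO cells.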

[12] = target: Retinoic acid receptor RXR-alpha (Homo sapiens) (UniProt P19793); assay: qHTS assay to identify small molecule agonists of the RXR signaling pathway (AID 1159527; calls by dose curve; further: nearly all actives have a fitted effect of over 35% in size)
Chain of Retinoic acid receptor RXR-alpha (Homo sapiens) (P19793 whole entry, looked up): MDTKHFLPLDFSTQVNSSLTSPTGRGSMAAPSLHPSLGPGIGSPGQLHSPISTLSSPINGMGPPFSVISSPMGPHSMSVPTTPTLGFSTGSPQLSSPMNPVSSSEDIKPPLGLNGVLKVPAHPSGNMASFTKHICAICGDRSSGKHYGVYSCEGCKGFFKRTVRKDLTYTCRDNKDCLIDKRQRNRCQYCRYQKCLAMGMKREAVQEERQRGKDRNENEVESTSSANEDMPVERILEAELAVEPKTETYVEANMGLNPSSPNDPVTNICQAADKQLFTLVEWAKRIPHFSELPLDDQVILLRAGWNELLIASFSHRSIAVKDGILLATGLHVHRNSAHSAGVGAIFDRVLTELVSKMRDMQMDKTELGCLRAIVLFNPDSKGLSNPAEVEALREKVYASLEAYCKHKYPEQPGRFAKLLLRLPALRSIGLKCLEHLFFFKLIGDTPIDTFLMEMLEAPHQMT
Outline: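 Agonist mode; 9-cis retinoic acid positive control. HEK 293T UAS-bla reporter cells, 2% charcoal-stripped FBS, 16 hr compound exposure at 37 C/5% CO2. LiveBLAzer B/G FRET substrate 2 hr RT; ex 405, em 460/530 nm.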

[13] = qHTS assay to identify small molecule agonists of the RXR signaling pathway - cell viability counter screen (AID 1159529); further: nearly all actives have a fitted effect of over 50% in size; further: potency means the concentration at half of the fitted maximal effect
Outline: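 Luminescence from CellTiter-Glo (30 min, RT) measured viability in the same wells as the beta-lactamase reporter readout. Cells: GeneBLAzer RXR-alpha HEK 293T, 2% charcoal-stripped FBS. Compound exposure 16 hr, 37 C.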

[14] = qHTS assay to identify small molecule antagonists of the estrogen related receptor (ERR) signaling pathway - cell viability counter screen (AID 1224818); further: series mostly up to about 46 µM
Outline: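 ERR cells, 2,000/well; 6 h settle at 37 C/5% CO2; compound pin transfer (DMSO); 17.5 h at 37 C; CellTiter-Fluor, 30 min, fluorescence read.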

[15] = qHTS assay to identify small molecule antagonists of the estrogen related receptor (ERR) signaling pathway (AID 1224819)
Outline: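 qHTS in ERR cells, 2,000/well, 1536 format. Cpd (DMSO) added after 6 h settle, 18 h 37 C. One-Glo luminescence, 30 min RT.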

[16] = qHTS assay to identify small molecule agonists of the estrogen related receptor (ERR) signaling pathway (AID 1224820)
Outline: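 After 6 h plating (2,000 cells/well) and 18 h compound treatment at 37 C, ERR cells were lysed with One-Glo and luminescence read after 30 min at room temperature.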

[17] = system: estrogen-related receptor alpha (ERRalpha) with PGC-1alpha coactivator, human; assay: qHTS assay to identify small molecule antagonists of the estrogen related receptor signaling pathway with the pleiotropic PPARgamma coactivator (PGC) (AID 1224821; calls by dose curve; further: nearly all actives have a fitted effect of over 50% in size; further: potency means the concentration at half of the fitted maximal effect)
Outline: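 Luminescence from One-Glo luciferase reagent (30 min, room temperature) measured after 18 h compound treatment at 37 °C. Cells carry the PGC/ERR reporter and were seeded 6 h prior to dosing.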

[18] = qHTS assay to identify small molecule antagonists of the estrogen related receptor signaling pathway with the pleiotropic PPARgamma coactivator (PGC) cell viability counter screen (AID 1224822; further: potency means the concentration at half of the fitted maximal effect;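 further: viability read after 17.5 h compound exposure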)
Outline: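 Multiplexed viability counter screen run in PGC/ERR cells treated with compounds for 17.5 h at 37 C; live-cell protease signal measured by CellTiter-Fluor fluorescence.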

[19] = qHTS assay to identify small molecule agonists of the estrogen related receptor signaling pathway with the pleiotropic PPARgamma coactivator (PGC) (AID 1224823)
Outline: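 Luminescence from One-Glo reagent (30 min, room temperature) was read after 18 h compound treatment at 37 C of PGC/ERR cells plated 6 h beforehand; compounds delivered in DMSO by pin tool.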

Measured: Potency

COC1=CC(=O)O[C@@H](CCc2ccccc2)C1
inactive: [1] | [2] | [3] | [4] | [5] | [6] | [7] | [8] | [9] | [10]

CC1C(=O)C[C@]2(C(C)C)C[C@H]12 (some centres not stated)
inactive: [1] | [2] | [3] | [4] | [11] | [6] | [7] | [12] | [8] | [9] | [10]

Cc1ccc(N)cc1C
active: [10] 69.1 µM
inactive: [2] | [3] | [11] | [6] | [7] | [12] | [13] | [8] | [9]

ClCc1ccccc1
inactive: [2] | [3] | [11] | [5] | [6] | [7] | [12] | [8] | [9] | [10]

O=C(CBr)OCc1ccccc1
inactive: [2] | [3] | [4] | [6] | [12] | [13] | [8] | [9] | [10]

N#Cc1ccc(Cl)cc1
inactive: [1] | [2] | [3] | [4] | [6] | [7] | [12] | [13] | [8] | [9] | [10]

Clc1cccc2ccccc12
inactive: [1] | [2] | [3] | [4] | [6] | [7] | [12] | [13] | [8]

CC1(C)CCC(Cc2ccc(Cl)cc2)C1(O)Cn1cncn1 (configuration not stated)
inactive: [2] | [3] | [4] | [8]

CC(=O)[C@H]1CC[C@H]2[C@@H]3CC[C@H]4C[C@](C)(O)CC[C@]4(C)[C@H]3CC[C@]12C
inactive: [2] | [3] | [4] | [11] | [6] | [12] | [8] | [14] | [15] | [16] | [17] | [18] | [19]

NC(=O)CI
inactive: [2] | [3] | [4] | [6] | [8] | [10] | [14] | [15] | [16] | [19]
active: [17] 11.9 µM | [18] 12.3 µM

COc1c(C(C)(C)C)cc([N+](=O)[O-])c(C)c1[N+](=O)[O-]
inactive: [1] | [2] | [3] | [4] | [5] | [6] | [13] | [8] | [9] | [10]

COc1cc(Cl)c(OC)cc1Cl
inactive: [2] | [3] | [4] | [11] | [6] | [12] | [8] | [9] | [10]

C=CC(=O)OC(C)(C)C
inactive: [1] | [2] | [3] | [11] | [6] | [7] | [13] | [8] | [9] | [10]

O=C1C(Cl)C(CCl)CN1c1cccc(C(F)(F)F)c1 (configuration not stated)
inactive: [1] | [2] | [3] | [4] | [11] | [6] | [7] | [8]

CCC(Br)(CC)C(=O)NC(N)=O
inactive: [2] | [3] | [4] | [11] | [6] | [7] | [12] | [13] | [8] | [9]

Clc1cc(Cl)c(Cl)c(Cl)c1
inactive: [2] | [3] | [11] | [6] | [7] | [12] | [13] | [8] | [9] | [10]

Oc1ccc(Cl)c(Cl)c1Cl
inactive: [1] | [2] | [3] | [4] | [6] | [7] | [12] | [13] | [8] | [10]
active: [9] 63.4 µM

C#CCOC(C(=O)OCCN(C)C)(c1ccccc1)c1ccccc1
inactive: [1] | [2] | [3] | [4] | [5] | [6] | [7] | [13] | [8] | [9] | [10]

NNC(=O)c1cccnc1
inactive: [1] | [2] | [3] | [4] | [5] | [6] | [7] | [12] | [13] | [8] | [9]
active: [10] 30.7 µM

CC(C)(CCl)C(=O)Cl
inactive: [2] | [3] | [4] | [11] | [6] | [13] | [8] | [9]

CO/N=C(/C(=O)OC)c1ccccc1COc1ccccc1C
active: [9] 7.7 µM
inactive: [2] | [3] | [4] | [6] | [7] | [10]

CC(=O)c1cc2c(cc1C)C(C)(C)C(C)CC2(C)C (configuration not stated)
inactive: [1] | [2] | [3] | [11]
active: [6] 49 µM | [13] 43.6 µM

C=CCC1([C@H](C)CCC)C(=O)NC(=O)NC1=O
inactive: [1] | [2] | [4] | [11] | [5] | [6] | [7] | [12] | [13] | [8] | [9]
